Screening results from PubChem.
This is a sample that favours compounds with a hit; in the whole collection about 8.7% have one here.
JMJD2A Tudor – qHTS Assay for Inhibitors of JMJD2A-Tudor Domain; AID 504339, 2011; 390,000 compounds, 4.4% hits; AlphaScreen JMJD2A-Tudor / H3K4me3 peptide binding; Potency, µM (series often up to 114 µM), usual class: inhibitors; Lysine-specific demethylase 4A (Homo sapiens), O75164; note: nearly all actives have a fitted effect of over 50% in size
Target sequence (O75164 whole entry, looked up, the tested form may be a part): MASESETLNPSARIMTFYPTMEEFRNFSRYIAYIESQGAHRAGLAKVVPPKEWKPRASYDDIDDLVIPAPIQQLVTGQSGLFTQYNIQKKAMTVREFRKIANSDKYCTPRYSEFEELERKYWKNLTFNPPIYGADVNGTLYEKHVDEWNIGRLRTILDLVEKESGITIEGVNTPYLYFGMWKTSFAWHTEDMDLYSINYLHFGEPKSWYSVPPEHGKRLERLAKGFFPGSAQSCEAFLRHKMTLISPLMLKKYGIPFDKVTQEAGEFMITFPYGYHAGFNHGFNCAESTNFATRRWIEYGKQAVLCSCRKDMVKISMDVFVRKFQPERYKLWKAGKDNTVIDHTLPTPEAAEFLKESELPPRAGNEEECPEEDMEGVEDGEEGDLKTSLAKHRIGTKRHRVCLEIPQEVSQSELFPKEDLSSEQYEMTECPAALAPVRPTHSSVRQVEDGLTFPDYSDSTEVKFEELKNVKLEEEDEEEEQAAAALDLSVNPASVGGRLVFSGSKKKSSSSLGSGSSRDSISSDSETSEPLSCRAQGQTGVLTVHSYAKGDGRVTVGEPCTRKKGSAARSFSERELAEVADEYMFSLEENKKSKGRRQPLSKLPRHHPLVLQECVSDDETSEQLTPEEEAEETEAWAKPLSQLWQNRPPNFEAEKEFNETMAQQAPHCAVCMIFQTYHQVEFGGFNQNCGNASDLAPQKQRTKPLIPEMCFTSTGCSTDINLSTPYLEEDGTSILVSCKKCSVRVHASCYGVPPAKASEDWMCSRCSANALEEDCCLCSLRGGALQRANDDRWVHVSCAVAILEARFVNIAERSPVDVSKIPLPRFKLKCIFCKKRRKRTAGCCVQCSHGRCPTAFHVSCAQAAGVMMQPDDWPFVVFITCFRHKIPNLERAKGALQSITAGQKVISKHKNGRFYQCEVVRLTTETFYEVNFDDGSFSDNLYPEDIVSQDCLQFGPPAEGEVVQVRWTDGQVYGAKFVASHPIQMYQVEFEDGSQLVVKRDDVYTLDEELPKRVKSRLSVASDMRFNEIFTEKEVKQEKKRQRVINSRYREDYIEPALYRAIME
BAZ2B inh – qHTS Assay for Inhibitors of BAZ2B; Bromodomain adjacent to zinc finger domain protein 2B (Homo sapiens), Q9UIF8; AlphaScreen BAZ2B-H3K14Ac peptide displacement; Potency, µM (series often up to 114 µM), usual class: inhibitors; 360,000 compounds, 4.4% hits; AID 504333, 2011; note: nearly all actives have a fitted effect of over 60% in size
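Protein-peptide AlphaScreen: BAZ2B 50 nM, b-H3K14Ac 50 nM, 1x PBS pH 7.4 + 0.01% Tween-20. Preincubation 30 min RT; cpd 30 min RT (top 110 uM); beads 20 min RT, light-protected.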
G9a inh – qHTS Assay for Inhibitors of Histone Lysine Methyltransferase G9a; Histone-lysine N-methyltransferase EHMT2 (Homo sapiens), Q96KQ7; G9a H3K9 monomethylation, AlphaScreen, 2 h; 350,000 compounds, 8.8% hits; Potency, µM (series often up to 102 µM), hits mostly inhibitors; note: nearly all actives have a fitted effect of over 75% in size
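Chemiluminescent proximity detection of H3K9 monomethylation, read after 10 min bead incubation in the dark. Reaction: 20 nM G9a, 500 nM biotin-H3K9 peptide, 20 uM SAM cofactor, 2 h, room temperature, following 15 min enzyme-compound preincubation.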
ALOX12 inh – Primary qHTS assay for inhibitors of human arachidonate 12S-lipoxygenase (ALOX12): Round 2. 580,000 compounds, 1.1% hits. Polyunsaturated fatty acid lipoxygenase ALOX12 (Homo sapiens), P18054. purified 12hLO, xylenol orange hydroperoxide absorbance. Potency, µM (highest dose often 108 µM), actives largely listed as inhibitors
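Purified human 12hLO at 150 nM in 25 mM Hepes, 0.01% Triton X-100, pH 7.0, preincubated 15 min at room temperature with compound. Reaction started with 40 uM arachidonic acid, 30 min at room temperature. Hydroperoxide measured by Fe-xylenol orange, 573/405 nm absorbance ratio.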
HP1b binding inh – HTS for Inhibitors of HP1-beta Chromodomain Interactions with Methylated Histone Tails. Chromobox protein homolog 1 (Homo sapiens), P83916. AlphaScreen HP1-beta / biotin-H3K9me3 peptide binding. Potency, µM (top dose mostly 114 µM), most hits filed as inhibitors. 390,000 compounds, 0.56% hits. AID 540317, 2011; note: nearly all actives have a fitted effect of over 70% in size
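AlphaScreen: HP1-beta (50 nM) preformed 30 min with biotin-H3(1-18)K9me3 peptide (50 nM) in PBS pH 7.4, 0.01% Tween-20. Compound added for 30 min at RT, then streptavidin donor/nickel chelate acceptor beads (10 ug/mL) for 30 min.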
Sfp PPTase inh – qHTS Assay for Inhibitors of Bacillus subtilis Sfp phosphopantetheinyl transferase (PPTase). 4'-phosphopantetheinyl transferase ffp (Bacillus subtilis), Q9F4F7. Biochemical Sfp PPTase activity, qHTS. Potency, µM, hits mostly inhibitors. 310,000 compounds, 3.5% hits;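 note: the enzyme is Sfp with the accession as filed and its product quenches rhodamine fluorescence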
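Fluorescence-quenching assay with 15 nM Sfp, 5 uM rhodamine-CoA and 12.5 uM BHQ-2-labelled ybbR peptide in pH 7.6 Hepes/MgCl2 buffer. Enzyme was pre-incubated with compound for 15 min at room temperature. Rate was taken from the 30-min fluorescence change (525/598 nm).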
Numbers stand for hits; n = inactive; u = inconclusive; x = no result given; [ ] = dose if it differs, or a comment. Calls come from the whole dose curve; as a rule, active = well fitted curve in the direction sought with a large enough effect; inconclusive = small, poorly fitted or top-dose-only effect, or another doubt; inactive = no such curve, though single readings can be large; an effect the other way counts as inactive or inconclusive.

SMILES	JMJD2A Tudor	BAZ2B inh	G9a inh	ALOX12 inh	HP1b binding inh	Sfp PPTase inh
Cc1cc2ccccn2c1C(=S)NC(=O)c1ccccc1	50µM	14µM	u	22µM	u	n
O=C(NCc1ccccc1)c1ncoc1-c1cccs1	x	x	x	n	x	x
CCNc1nc(-c2ccc(NC(C)=O)cc2)cs1	x	x	x	28µM	x	x
CSCCC(NS(=O)(=O)c1ccccc1)C(=O)Nc1nccs1 (configuration not stated)	n	n	8.9µM	u	n	x
Clc1cccc(Nc2nc(-c3ccncc3)cs2)c1	n	n	n	n	n	n
CCCCc1ccc(NC(=O)CN2C(=O)NC(c3ccccc3OCC)C3=C2COC3=O)cc1 (configuration not stated)	x	x	x	n	x	x
CCN1CCN(CCCN(Cc2ccco2)C(=S)Nc2cc(Cl)ccc2C)CC1	n	n	28.2µM	n	n	n
Cc1ccc(CN2CCN(c3ncccn3)CC2)o1	n	n	u	n	n	n
COc1cc(C(=O)Nc2nnc(SC)s2)c([N+](=O)[O-])cc1OC	n	n	31.6µM	n	n	n
O=C(Nc1cccc2ccccc12)C(C(=O)Nc1cccc2ccccc12)C12CC3CC(CC(C3)C1)C2	x	x	x	n	x	x
CC1(C)CC(N2CCN(c3ccccc3)CC2)=CC(=[N+]2CCCC2)C1	u	n	45µM	u	n	n
Cn1cc(CN2CCOC[C@H](Oc3ccccc3)C2)cn1	x	x	x	n	x	x
O=c1oc2cc(O)ccc2cc1-c1nc2ccccc2s1	x	x	x	n	x	x
O=C(COC(=O)c1ccccc1O)Nc1cc(S(=O)(=O)N2CCCCCC2)ccc1Cl	n	n	n[12.7 µM]	n	n	x
CC(=O)Oc1cccc(N2C(=O)C3C4C=CC(C4=C(C)C)C3C2=O)c1 (configuration not stated)	u	n	n[2.33 µM]	n	u	56.2µM
COc1ccc(-c2nc(-c3ccccc3)c(-c3ccc(F)cc3)[nH]2)c(OC)c1C	u	25µM	u	u	n	x
COc1ccc2nc(N3CCCCC3)c(C#N)cc2c1	n	n	n	n	n	79µM
Cc1cccc(NC(=O)CSc2nnc(CNC(=O)c3ccco3)o2)c1	n	n	11.2µM	n	n	n
Cc1noc(NC(=O)c2ccc(F)cc2)c1C#N	n[11.4 µM]	n	n	n	n	n
CC(=NNC(=S)N1CC2CCC(CC2)C1)c1cccc(C)n1	22µM	x	x	n	u	x
Nn1c(-c2ccccc2)nc2cc(Cl)ccc2c1=O	n	n	45µM	n	n	n
O=C(Cc1ccc(S(=O)(=O)N2CCOCC2)s1)Nc1ccccc1Br	u	71µM	x	n	n	n
COc1ccc2sc(-c3ccccc3OC)c(C#CCCO)c2c1	n	79µM	n[0.501 µM]	u	n	x
O=c1cc(CO)oc(CN2CCN(Cc3ccccc3)CC2)c1O	u	u	50.1µM	n	n	n
c1ccc(COc2ccc(OCCCn3cncn3)cc2)cc1	n	n	n	n	n	n
SMILES	JMJD2A Tudor	BAZ2B inh	G9a inh	ALOX12 inh	HP1b binding inh	Sfp PPTase inh
Cc1cccc2nc(CSC(=N)N)c(Br)n12	n	n	8.9µM	n	n	n
Cc1ccc(C)c(CN2CCN(c3ncccn3)CC2)c1	20µM	u	x	u	u	n
CCCNc1cc(=S)nc(N)[nH]1	22.4µM	n	0.631µM	u	u	u
CCc1nnc(NS(=O)(=O)c2ccc(NC(=O)COc3ccc4ccccc4c3)cc2)s1	n	u	n	n	n	n
COc1ccccc1CNCC(O)Cn1c2ccccc2c2ccccc21 (configuration not stated)	n	n	n	n	n	n
CN(C)CCNC(=O)NC1CCCCC1	n	n	n	n	n	n
Cc1nc(CCNC(=O)Cc2ccsc2)no1	x	x	x	35.5µM	x	x
CCC(=O)NC(c1ccc(Cl)cc1Cl)c1ccc2cccnc2c1O (configuration not stated)	n	n	n	u	n	n
O=C(COC(=O)/C=C/c1ccco1)NC1CCCCC1	u	n	n[12.7 µM]	n	n	x
COc1cccc(-c2noc(CC3CCN(C(=O)c4cc(Cl)ccc4F)CC3)n2)c1	x	x	x	n	x	x
O=C(NCc1cccs1)C(Cc1ccccc1)n1cccc1 (configuration not stated)	n	n	44.7µM	n	n	n
Cc1ccsc1CN1CCCC(CO)CCNC(=O)CC1 (configuration not stated)	x	x	x	n	x	x
O=C(NCCCN1CCCC1)c1cccs1	x	x	x	n	x	x
COCCn1c(C)cc(C(=O)N2CCC(N3C[C@H](O)C[C@H]3C(=O)NC3CCCCC3)CC2)c1C	x	x	x	n	x	x
NC(=O)COC[C@@H]1CN(CC2CCCCC2)C[C@H]1c1ccncc1	x	x	x	n	x	x
CN(C)CC(C)(C)NC(=O)c1csc2nc(-c3cccc(C(F)(F)F)c3)cn12	x	x	x	n	x	x
CN(C)CC(C)(C)CNS(=O)(=O)c1cccc(Cl)c1Cl	50µM	n	8.9µM	u	n	n
O=C(NNC(=S)NC(=O)c1cccc([N+](=O)[O-])c1)c1ccc(Br)cc1	n	n	45µM	40µM	n	n
O=C(NC1CCCCC1)C1CC(=O)N(c2n[nH]c3cccc(F)c23)C1 (configuration not stated)	x	x	x	n	x	x
COc1ccccc1Nc1nc(C)c(C(=O)Nc2ccccc2)s1	n	n	50µM	n	n	n
O=C(NC(=S)Nc1ccc2ncccc2c1)c1ccccc1	u	u	56.2µM	u	n	50.1µM
O=c1cc(O)n(-c2ccc(Cl)cc2)c(=S)[nH]1	n	n	10µM	u	n	50µM
CC1(C)Cc2c(sc(N)c2C#N)C(C)(C)N1	n	n	x	n	n	18µM
O=C(NCCc1cccc(F)c1)c1ccccn1	x	x	x	n	x	x
CCc1cc(C(=O)OC)c(NC(=O)c2c(CC)noc2C)s1	x	x	x	n	x	x
Cc1cccc(-n2c(SCc3cccc(C#N)c3)nnc2N2CCOCC2)c1	x	x	x	n	x	x
COc1ccc(NC(=O)Cc2nnc(SCC(=O)NC3CCCCC3)n2C)cc1	n	n	n	n	n	n
